# The supplement of paper PMC3334620
# Over roughly 33,000 sequences, “E-score (-0.5 to 0.5)” has its median near -0.041; the highest 2% begin near 0.37. Many of the other results were omitted from the sample, so the highest values are more common in it than they were.
# Biological target: T1, Ecm22 (UniProt Q05958)
# T1 sequence: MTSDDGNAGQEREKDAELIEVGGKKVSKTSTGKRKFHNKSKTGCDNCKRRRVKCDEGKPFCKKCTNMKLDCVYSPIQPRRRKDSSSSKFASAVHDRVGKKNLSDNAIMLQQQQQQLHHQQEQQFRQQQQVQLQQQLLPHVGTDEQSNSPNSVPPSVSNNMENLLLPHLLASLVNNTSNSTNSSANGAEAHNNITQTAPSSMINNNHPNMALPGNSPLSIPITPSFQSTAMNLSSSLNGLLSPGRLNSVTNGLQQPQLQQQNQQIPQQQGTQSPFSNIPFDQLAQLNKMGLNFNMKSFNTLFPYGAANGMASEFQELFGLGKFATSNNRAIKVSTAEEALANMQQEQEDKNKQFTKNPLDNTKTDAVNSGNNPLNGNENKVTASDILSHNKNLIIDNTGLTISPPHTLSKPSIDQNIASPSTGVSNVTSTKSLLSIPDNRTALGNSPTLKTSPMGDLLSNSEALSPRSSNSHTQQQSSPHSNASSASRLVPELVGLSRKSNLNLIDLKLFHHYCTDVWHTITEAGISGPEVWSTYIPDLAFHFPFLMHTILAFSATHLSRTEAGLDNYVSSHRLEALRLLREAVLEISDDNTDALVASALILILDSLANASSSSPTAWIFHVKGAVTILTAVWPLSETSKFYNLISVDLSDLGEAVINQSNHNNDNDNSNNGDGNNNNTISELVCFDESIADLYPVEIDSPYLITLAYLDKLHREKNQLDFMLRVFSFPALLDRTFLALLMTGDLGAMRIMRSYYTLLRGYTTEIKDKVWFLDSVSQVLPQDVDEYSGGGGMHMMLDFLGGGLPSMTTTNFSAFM
# Experiment: PBM E-score (8-mer binding enrichment) (E-score (-0.5 to 0.5)); higher = stronger / more preferred TF binding
# Conditions: protein concentration: 200 nM; construct: GST-full length
# Protocol: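 Universal 'all 10-mer' protein binding microarrays (Agilent AMADID 015681) probed with GST-tagged S. cerevisiae TFs (full-length or DBD) made by in vitro transcription/translation (PURExpress), about 100-200 nM. Bound TF was detected with fluorescent anti-GST. Each ungapped 8-mer (which stands for itself and its reverse complement) is scored by the PBM enrichment score (E-score), a modified Wilcoxon-Mann-Whitney statistic from -0.5 to +0.5, computed with the Universal PBM Analysis Suite. Scale: above 0.35 generally sequence-specific binding.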
row,Sequence,PBM E-score
1,CCGAACGA,0.357
2,ACGGAATG,0.0826
3,ACGAGTCA,0.219
4,ACGGTACG,0.436
5,ACGACAAG,0.334
6,CACCAGCA,-0.028
7,CTCGTAAG,0.44
8,ACAACGAA,0.257
9,CACGAGTC,-0.0272
10,TTAATAAA,0.169
11,ATCGAATA,0.138
12,GCACGACC,-0.219
13,ATACGTAT,0.374
14,ACGAGTTA,0.422
15,CACGTTCC,0.201
16,AATTCGTA,0.441
17,AAATCCTG,0.015
18,CTCACGAC,-0.0734
19,CCGTTCCC,0.464
20,CGTATGAA,0.415
21,CGGGACGC,-0.0663
22,GCCGTATA,0.463
23,ACCGTTCT,0.135
24,ACGGTCAA,0.297
25,CATCAATG,-0.153

row,Sequence,PBM E-score
1,CGGTCGTA,0.464
2,GACTTCGC,0.232
3,CCTTCGTA,0.453
4,AAACGCTT,0.00074
5,GCTGCCTA,-0.101
6,AACCTCTT,-0.0421
7,CGTGTGCA,-0.0516
8,AGGTCAGA,-0.204
9,CCCTCAAC,-0.248
10,AGGTCGGC,-0.138
11,ATCCGTGC,-0.0378
12,ACACTGCG,0.0708
13,GCGTAAAA,0.217
14,ATAACGAC,0.203
15,TGTGTAAA,-0.0334
16,GGATCGAA,0.251
17,CTCGTAGC,0.449
18,CGCAGAAG,0.00639
19,CGTACTGA,0.32
20,GGCGTACC,0.279
21,CATCGTAA,0.381
22,GGCGCCCA,-0.0786
23,GACGACTC,-0.0985
24,AGCACCAT,-0.122
25,AGTCGTCG,0.01

row,Sequence,PBM E-score
1,AACGATTA,0.382
2,ACCGAGTA,0.286
3,GTCGTTTA,0.491
4,ATTACGAC,0.367
5,TTCCACAA,-0.0103
6,ACGAGGAA,0.375
7,CGGTACGC,0.315
8,CGCATACG,0.385
9,CGTTCATC,0.354
10,CACAATTC,-0.0282
11,TGCACAAA,-0.22
12,ACGAAACT,0.369
13,ACACGAGT,0.24
14,ATCGAGAT,0.0251
15,ACGGGTCG,0.267
16,CCTCGTGA,0.201
17,CCGCTGAA,-0.00985
18,CCCATTAC,-0.101
19,CAATCGTC,-0.0527
20,AGAGGCCA,-0.203
21,ATTCTAAA,0.095
22,GCGAGTTA,0.191
23,TACGACTA,0.438
24,CTCAGCTC,-0.0614
25,CGTACGTC,0.356

row,Sequence,PBM E-score
1,TACGTTCA,0.276
2,TCGTAACA,0.425
3,AATCGTAC,0.458
4,AGCAAGTG,-0.181
5,CGACCGCC,0.137
6,GGGGGTTA,-0.298
7,GGCGTAGA,0.0225
8,CGATATGC,0.188
9,AAGCGTGT,-0.18
10,ATAAACGA,0.484
11,CAGGGCAG,-0.104
12,AGGGCTAC,-0.117
13,ACTACGAA,0.25
14,ACGTTCCA,0.214
15,AGGGTTAA,-0.0692
16,AACGAATG,0.429
17,ATAGTACA,0.151
18,CACCTTAC,-0.0784
19,GCGCTTAA,0.0179
20,ATACGGCA,0.404
21,GGACGAAC,0.111
22,GAGAACGA,0.422
23,GGAACGCA,0.23
24,TCACTCGA,0.163
25,CGCCCAGA,-0.104

row,Sequence,PBM E-score
1,AGGCCGTA,0.384
2,CAGCCGGC,0.0272
3,TATCGCCA,-0.0963
4,CACGTTAC,-0.046
5,CCAGGGCA,-0.108
6,CGAAACCA,0.28
7,CAAGGACA,-0.247
8,AGTTACGA,0.393
9,CCCCAGCA,-0.237
10,GCGCGACC,0.173
11,AGTTACGG,0.138
12,AGCTCGTA,0.477
13,GTTCGTTA,0.356
14,GGAACGGA,0.435
15,GGCAACTA,-0.282
16,CATTTACC,-0.0682
17,GACGAATC,0.106
18,CCGAGGGC,0.203
19,ACTTTAGG,-0.0481
20,TCGTAGAA,0.384
21,AGATCGTC,-0.0821
22,TCGTATCA,0.463
23,ACGGTTGA,0.0702
24,CCTAGCAG,-0.263
25,ACGACCTC,0.337

row,Sequence,PBM E-score
1,GCGTTCCC,0.104
2,ACCGTCGA,-0.216
3,GACGATGA,-0.0197
4,ACTACGAT,0.182
5,ACACGACA,0.233
6,AAGTTCGT,0.319
7,AGAGTACG,0.257
8,TCGAGGAA,0.101
9,AAATCGTG,0.0433
10,ATACGGTA,0.383
11,CGGTATAG,0.0179
12,CACGTTAA,0.00208
13,AGTACGTA,0.283
14,ACACGAAT,0.217
15,CCGTACAC,0.33
16,AGGGGAAA,-0.223
17,GTCGCTGA,-0.073
18,ATGTATAA,0.0604
19,GGCATTCA,-0.0839
20,AGTGGAAT,-0.0777
21,CGTTTAGC,0.464
22,GAATACGA,0.432
23,CCTGTGTA,0.00294
24,ACGACGAT,0.325
25,CATACGAA,0.451

row,Sequence,PBM E-score
1,AAGAGCGT,0.0857
2,TGCAAGAA,-0.0877
3,AGATGGCG,-0.102
4,CTCGTTGA,0.277
5,ACCTAAAT,0.112
6,GGTTCGGA,-0.1
7,CCGACAAA,0.0481
8,CTTTCGGA,0.0148
9,GTCCGTCA,-0.131
10,CTGCTCTA,0.0645
11,ACGTTCCG,0.259
12,ATCGTAAT,0.263
13,AAACGATG,0.439
14,TGCGCAAA,-0.077
15,AGGAACGG,0.459
16,ATACGGGG,0.386
17,ATACGGAT,0.332
18,AATTGCTA,-0.0544
19,ATTACGAG,0.38
20,ACCGTAAG,0.212
21,AACGATAC,0.389
22,CCGGGTAC,0.291
23,AGCAATTA,-0.107
24,ACGGGGAC,0.0581
25,CAGTCGTC,-0.109

row,Sequence,PBM E-score
1,CGTTCAAG,0.335
2,AGTTCGTG,0.189
3,AGTCCGGC,-0.138
4,AGCGGGAG,-0.188
5,ATCCTTTA,-0.159
6,GCGTTTCA,-0.0209
7,ACGAGGGC,0.374
8,ATCGCTCC,0.185
9,CCCGTAAC,0.189
10,GCTTACAA,-0.144
11,CGAAGCAG,0.147
12,CATCCCCC,-0.207
13,CTTTCTCA,0.00463
14,GAACGAGC,0.483
15,AGATACGA,0.47
16,AATATACT,-0.0273
17,AGACGGGG,-0.0581
18,ACCTAGAG,-0.00033
19,GCGAACCA,0.146
20,GGTTCCCA,-0.173
21,ACGAAAGG,0.33
22,ATTTTACG,0.392
23,CACGACAC,0.147
24,AACGAAGA,0.421
25,GACCTACA,-0.18

row,Sequence,PBM E-score
1,ACGAGTCT,0.324
2,AAACGAGC,0.482
3,CACGAACA,0.177
4,ACGATCGT,0.43
5,CTTTTTCC,-0.068
6,AACGGGCT,0.16
7,CGAGTACG,0.392
8,CGACTGAG,0.0682
9,GCCGTAAA,0.366
10,GACGTTCA,0.0272
11,AACGAGGA,0.449
12,GAAACAAA,-0.0214
13,ATCGTTGC,0.347
14,CCCTGATA,-0.194
15,AATCCATT,0.0189
16,CGCTCGGA,0.252
17,AATCGTCT,0.0505
18,GTACGACA,0.48
19,ATTTTACC,0.06
